According to PubChem BioAssay (NCI):
Compounds without any hit were thinned out: in the full panel of roughly 79,000, 15% have a hit. A number with no mark means an inactive call. Rule as the data show it: active = growth inhibition above about 70%; inactive = the rest.

test: NCI Yeast Anticancer Drug Screen. Data for the sgs1 mgt1 strain (AID 161);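 also: 0% = growth of cultures given vehicle only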; settings: S. cerevisiae sgs1 mgt1 strain, at 50.0 µM, active compounds read high
In short: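 Growth of a repair-deficient yeast mutant was monitored after compound treatment and expressed as inhibition relative to vehicle-treated cultures.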

Question: With `CSc1nnc(CF)c(=O)[nH]1` as the molecule, how does the growth inhibition read?
Answer: -12.3%

Question: For `O=C1NC(=O)C2C3CCC(C3)C12` (stereo not drawn), which growth inhibition is on record?
Answer: -7.65%

Question: For `C=Nc1ccc(C)cc1`, which growth inhibition is on record?
Answer: -12%

Question: For `COc1ccc(C(=O)N/N=C/c2cccc(OC)c2OC)cc1`, which growth inhibition is on record?
Answer: -20.1%

Question: With `O=c1nc2c(c(-c3ccc(Br)cc3)[nH]1)COC/C2=C\c1ccc(Br)cc1` as the molecule, how does the growth inhibition read?
Answer: 35.8%

Question: With `COC(=O)c1cc2ccccc2c2c3c(ccc12)OCO3` as the molecule, how does the growth inhibition read?
Answer: -10.3%

Question: For `CCC(C)(CC(=O)O)CC(=O)O`, which growth inhibition is on record?
Answer: -15.7%

Question: Which growth inhibition does the source give for `Cc1cc(SCC(=O)c2ccccc2)nc2ccccc12` here?
Answer: -8.85%

Question: For `N#Cc1c(=O)[nH]c(=O)n2c1[nH]c1ccccc12`, which growth inhibition is on record?
Answer: 11.9%

Question: For `O=C1OC(=O)c2ccc([N+](=O)[O-])c3c(C(=O)O)ccc1c23`, which growth inhibition is on record?
Answer: -22.9%

Question: For `CCc1cccc(C)c1N1C(=O)C(=O)C(c2nc3ccccc3o2)C(=O)C1=O`, which growth inhibition is on record?
Answer: 19.7%

Question: For `CCCCCCCCCCCCCCCC(=O)OCC(=O)O`, which growth inhibition is on record?
Answer: 23.2%

Question: Which growth inhibition does the source give for `O=C(O)CNC1CCCC1` here?
Answer: 4.35%

Question: With `Clc1ccc(-c2nnc3c4ccccc4ccn23)cc1` as the molecule, how does the growth inhibition read?
Answer: -5.1%

Question: With `COC(=O)c1ccc2cc1Nc1c(C#N)cnc(=S)n1-2` as the molecule, how does the growth inhibition read?
Answer: 11.2%

Question: Which growth inhibition does the source give for `COC(=O)C(CC(=O)c1ccc2ccccc2c1)OC` (stereo not drawn) here?
Answer: 7.2%

Question: For `CCN(CC)CCCNC(Cc1ccccc1)c1ccc(OC)cc1` (stereo not drawn), which growth inhibition is on record?
Answer: -4.05%

Question: For `O=C(O)C(O)c1cccc([N+](=O)[O-])c1` (stereo not drawn), which growth inhibition is on record?
Answer: -8.8%

Question: Which growth inhibition does the source give for `CCCCc1ccc(Nc2nc(OC)c3ncn(C4CC(O)C(CO)O4)c3n2)cc1` (stereo not drawn) here?
Answer: 67.2%

Question: Which growth inhibition does the source give for `Cc1cccc(C2=N/C(=C\c3ccccc3)C(=O)O2)c1` here?
Answer: 18.8%

Question: With `Fc1c(F)c(F)c(Nc2c(F)c(F)c3c(F)c(F)c(F)c(F)c3c2F)c(F)c1F` as the molecule, how does the growth inhibition read?
Answer: -16.3%

Question: For `CCCCCc1c(C)[nH]n(C(N)=NCCSCc2nc[nH]c2C)c1=O`, which growth inhibition is on record?
Answer: 35%

Question: With `CN(N)c1nc2c(N)ncnc2n1C1OC(CO)C(O)C1O` (stereo not drawn) as the molecule, how does the growth inhibition read?
Answer: 30.6%

test: NCI Yeast Anticancer Drug Screen. Data for the cln2 rad14 strain (AID 165);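 also: 0% = growth equal to vehicle treated cultures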; settings: S. cerevisiae cln2 rad14 strain, at 50.0 µM, active compounds read high
In short: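 Relative to vehicle controls, growth inhibition of compound-treated cln2 rad14 yeast was recorded.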

Question: Which growth inhibition does the source give for `COc1ccc(C(=O)N/N=C/c2ccccc2OC)cc1` here?
Answer: -10.6%

Question: With `O=C1OC(=O)c2c(Br)c(Br)c(Br)c(Br)c21` as the molecule, how does the growth inhibition read?
Answer: -8.9%

Question: For `CCOc1cc2c(cc1O)CC[C@@H]1[C@@H]2CC[C@]2(C)C(OS(=O)OC3CC[C@@H]4[C@H]5CCc6cc(O)c(OCC)cc6[C@@H]5CC[C@@]34C)CC[C@@H]12` (stereo partly drawn), which growth inhibition is on record?
Answer: 26.7%

Question: For `Cc1c(S)cnc2ccccc12`, which growth inhibition is on record?
Answer: -66.6%

Question: With `CCCCc1c(O)nc(NCCCC(N)C(=O)O)[nH]c1=O` (stereo not drawn) as the molecule, how does the growth inhibition read?
Answer: -28.9%

Question: With `CCCC[n+]1cccc(C(=O)c2ccccc2)c1` as the molecule, how does the growth inhibition read?
Answer: 2.75%

Question: With `O=C1OC(c2ccc([N+](=O)[O-])cc2)=N/C1=C\c1cc(Br)ccc1O` as the molecule, how does the growth inhibition read?
Answer: 64.3%

Question: With `O=C1C(Cl)N(c2ccccc2[N+](=O)[O-])C1c1c[nH]c2ccccc12` (stereo not drawn) as the molecule, how does the growth inhibition read?
Answer: -19.9%

Question: With `CCOC(=S)SC(=S)SC(=S)OCC` as the molecule, how does the growth inhibition read?
Answer: -27.8%

Question: For `CCCCCCCCCSc1nc2ccc(N=Cc3ccccc3O)cc2s1`, which growth inhibition is on record?
Answer: -10.1%

Question: With `CC(C)NP(=O)(OC1CC(C)(C)N(O)C(C)(C)C1)OC1CC(C)(C)N(O)C(C)(C)C1` as the molecule, how does the growth inhibition read?
Answer: -16.3%

Question: Which growth inhibition does the source give for `OCC1OC(n2cnc3c(NCc4ccccc4)ncnc32)C(O)C1O` (stereo not drawn) here?
Answer: -44.2%

Question: For `O/N=C1\CC2CC1C1CC3(CC3)C21` (stereo not drawn), which growth inhibition is on record?
Answer: -0.9%

Question: With `CCOC(=O)c1[nH]n(-c2ccccc2)c(=O)c1C=NC(=S)c1cccnc1` as the molecule, how does the growth inhibition read?
Answer: 20.2%

Question: Which growth inhibition does the source give for `N=c1c(C(=O)O)cccn1O` here?
Answer: -50.9%

Question: For `COc1cc2c3c(c1)CCCN3CCC2`, which growth inhibition is on record?
Answer: -4.95%

Question: Which growth inhibition does the source give for `CC(C)C12Cc3c(ccc4ccccc34)OC1(C)Oc1ccc3ccccc3c1C2` (stereo not drawn) here?
Answer: 20.1%

Question: Which growth inhibition does the source give for `CSc1nnc(CF)c(=O)[nH]1` here?
Answer: -4.2%

Question: For `O=C1NC(=O)C2C3CCC(C3)C12` (stereo not drawn), which growth inhibition is on record?
Answer: -41.8%

Question: With `C=Nc1ccc(C)cc1` as the molecule, how does the growth inhibition read?
Answer: -15.7%

Question: Which growth inhibition does the source give for `COc1ccc(C(=O)N/N=C/c2cccc(OC)c2OC)cc1` here?
Answer: -26.2%

Question: With `O=c1nc2c(c(-c3ccc(Br)cc3)[nH]1)COC/C2=C\c1ccc(Br)cc1` as the molecule, how does the growth inhibition read?
Answer: 8%

Question: Which growth inhibition does the source give for `COC(=O)c1cc2ccccc2c2c3c(ccc12)OCO3` here?
Answer: -43.6%

Question: With `CCC(C)(CC(=O)O)CC(=O)O` as the molecule, how does the growth inhibition read?
Answer: 0.85%

Question: Which growth inhibition does the source give for `Cc1cc(SCC(=O)c2ccccc2)nc2ccccc12` here?
Answer: -2.25%
